Laboratory results: PubChem BioAssay (NCATS)
Results filed as inconclusive are left out. The source made the active and inactive calls. Calls follow the shape of the dose curve; as a rule, active = well fitted inhibition curve with a large enough effect; inconclusive = small, poorly fitted or top-dose-only effect; inactive = no such curve, though single readings can be large or run the other way.

The compounds below were run against Retinaldehyde dehydrogenase 3 (Homo sapiens) (UniProt P47895) (assay: qHTS for Inhibitors of the Aldehyde Dehydrogenase Family (ALDH1A3) Primary screen (AID 2061315;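 also: plate controls were DMSO vehicle for no effect and reference inhibitor for full effect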)). Details: ALDH inhibition qHTS; series mostly up to 56 µM; activity change, negative = inhibition: at the top concentration.
In the case of `COc1cc(O)cc(C)c1C(=O)O[C@@H]1[C@H](O)[C@@H](CO)O[C@H]1n1ccc(=O)[nH]c1=O`, the “activity change, negative = inhibition” value is reported as -14.5% [at 28 µM] (inactive).
With `Cc1ccc(S(=O)(=O)N2CCC[C@H]2c2ccc(F)cc2)cc1` the “activity change, negative = inhibition” value was 8.54% (inactive).
With `CCOc1cn(-c2ccc(F)cc2C)nc1C(=O)Nc1ccc(Oc2ccnc3cc(OC)c(OC)cc23)c(F)c1` the “activity change, negative = inhibition” value was -2.31% (inactive).
In the case of `COc1cc(C(C)=O)ccc1O[C@@H]1O[C@H](CO)[C@@H](O)[C@H](O)[C@H]1O`, the “activity change, negative = inhibition” value is reported as 12.4% (inactive).
In the case of `C=C1[C@H](OC(C)=O)[C@H]2[C@@H](OC(=O)c3ccccc3)[C@@H](C)C[C@]2(O)[C@@H](OC(C)=O)[C@H](C)/C=C/C(C)(C)C(=O)[C@H](OC(C)=O)[C@H]1OC(C)=O`, the “activity change, negative = inhibition” value is reported as 8.69% [at 16.9 µM] (inactive).
`O=S(=O)(Nc1ccc(C(O)(C(F)(F)F)C(F)(F)F)cc1)c1cccs1` was tested, and the “activity change, negative = inhibition” value was 2.79% (inactive).
With `O=C(/C=C/c1ccc(O)cc1)OCC1=CC2OC(=O)C3=CO[C@@H](O[C@@H]4O[C@H](CO)[C@@H](O)[C@H](O)[C@H]4O)[C@H]1[C@@H]32` (stereo not given in full) the “activity change, negative = inhibition” value was 0.894% [at 28 µM] (inactive).
With `CO[C@@]12CC3[C@@H]([C@@H](O)[C@@H](OC(C)=O)C4[C@](C)(COC(C)=O)CCC[C@]34C)[C@@H](C)C1=CC(=O)O2` (stereo not given in full) the “activity change, negative = inhibition” value was 4.25% [at 28 µM] (inactive).
In the case of `CC1=C(C(=O)O)/C(=C\CO[C@@H]2O[C@H](CO)[C@@H](O)[C@H](O)[C@H]2O)C(OC(=O)/C=C\c2ccc(O)cc2)C1` (stereo not given in full), the “activity change, negative = inhibition” value is reported as -14.7% [at 28 µM] (inactive).
For `CC(=O)OC[C@]12[C@H](OC(C)=O)C(=O)[C@@H]3[C@@H](O)[C@@]14O[C@@]3(C)COC(=O)c1cccnc1[C@@H](C)[C@H](C)C(=O)O[C@@H]([C@H](O)[C@@H]2OC(C)=O)[C@]4(C)O`, the “activity change, negative = inhibition” value was -15% [at 16.9 µM] (inactive).
With `C[C@@H]1O[C@@H](O[C@H]2[C@H](O)[C@@H](C(=O)O)O[C@@H](O[C@H]3CC[C@@]4(C)C(CC[C@]5(C)C4CC=C4C6CC(C)(C)CC[C@]6(C(=O)O)CC[C@]45C)C3(C)C)[C@@H]2O[C@@H]2OC[C@@H](O)[C@H](O)[C@H]2O)[C@H](O)[C@H](O)[C@H]1O` (stereo not given in full) the “activity change, negative = inhibition” value was 5.31% [at 16.9 µM] (inactive).
In the case of `O=C(O)c1ccc(Nc2ncc3c(n2)-c2ccc(Cl)cc2C(c2c(F)cccc2F)=NC3)cc1`, the “activity change, negative = inhibition” value is reported as 5.84% (inactive).
With `C/C(=C\C(=O)C(C)C1CCC2C3=C(CCC21C)C1(C)CCC(=O)C(C)(C)C1(O)CC3)C(C)(C)O` (stereo not given) the “activity change, negative = inhibition” value was 21.7% [at 28 µM] (inactive).
`CN1[C@@H]2CC[C@H]1CC(NC(=O)n1c(=O)[nH]c3ccccc31)C2` (stereo not given in full) was tested, and the “activity change, negative = inhibition” value was 1.4% (inactive).
In the case of `CC(=O)OC1C(O)/C(C)=C\C2C(OC(=O)c3ccccc3)C(C)CC2(OC(C)=O)C(OC(C)=O)C(C)/C=C/C(C)(C)C1OC(C)=O` (stereo not given), the “activity change, negative = inhibition” value is reported as 2.66% [at 16.9 µM] (inactive).
In the case of `COC(=O)C12CCC(C)C(C)C1C1=CCC3C4(C)CCC(OC(C)=O)C(C)(C)C4CCC3(C)C1(C)CC2` (stereo not given), the “activity change, negative = inhibition” value is reported as 0.734% [at 28 µM] (inactive).
For `COc1ccc(CC(=O)NCc2ccccc2-c2ccccc2C(=O)NCCc2cccnc2)cc1`, the “activity change, negative = inhibition” value was -8.78% (inactive).
With `CC1(C)CCCC2(C)C1CC=C1C(=O)OC(O)C12O` (stereo not given) the “activity change, negative = inhibition” value was -11.7% (inactive).
In the case of `CC1(C)CC[C@]2(C(=O)O)CC[C@]3(C)C(=CCC4[C@@]5(C)CC[C@H](O[C@H]6O[C@H](C(=O)O)[C@@H](O)[C@H](O[C@@H]7O[C@H](CO)[C@H](O)[C@H](O)[C@H]7O)[C@H]6O)C(C)(C)C5CC[C@]43C)[C@@H]2C1` (stereo not given in full), the “activity change, negative = inhibition” value is reported as 5.35% [at 16.9 µM] (inactive).
`CC[C@H]1OC(=O)[C@H](C)[C@@H](O[C@H]2C[C@@](C)(OC)[C@@H](O)[C@H](C)O2)[C@H](C)[C@@H](O[C@H]2O[C@H](C)C[C@H](N(C)C)[C@H]2O)[C@](C)(O)C[C@@H](C)C(=O)[C@H](C)[C@@H](O)[C@]1(C)O` was tested, and the “activity change, negative = inhibition” value was 16.8% [at 28 µM] (inactive).
In the case of `OC1COC(OCC2OC(OCCc3ccccc3)C(O)C(O)C2O)C(O)C1O` (stereo not given), the “activity change, negative = inhibition” value is reported as 12.5% [at 28 µM] (inactive).
In the case of `C=C1CC[C@@H]2[C@@](C)(CO[C@@H]3O[C@H](CO)C(O)[C@H](O)C3O)[C@H](O)CC[C@@]2(C)[C@@H]1CC/C(C)=C/CO` (stereo not given in full), the “activity change, negative = inhibition” value is reported as 18.1% [at 16.9 µM] (inactive).
For `CC(/C=C/[C@]1(O)[C@@]2(C)CO[C@@]1(C)C[C@@H](O)C2)=C\C(=O)O[C@@H]1O[C@H](CO)[C@@H](O)[C@H](O)[C@H]1O`, the “activity change, negative = inhibition” value was -18.6% [at 28 µM] (inactive).
In the case of `CC/C=C(\C(=O)N[C@@H]1C(=O)N2C(C(=O)OCOC(=O)C(C)(C)C)=C(COC(N)=O)CS[C@H]12)c1csc(N)n1`, the “activity change, negative = inhibition” value is reported as 1.53% (inactive).
In the case of `CC(C)S(=O)(=O)NC[C@H](C)c1ccc(NC(=O)c2cc(F)cc(F)c2)cc1`, the “activity change, negative = inhibition” value is reported as -2.04% (inactive).
In the case of `N[C@H]1CN(c2c(F)cc3c(=O)c(C(=O)O)cn(C4C[C@@H]4F)c3c2Cl)CC12CC2` (stereo not given in full), the “activity change, negative = inhibition” value is reported as 24.4% (inactive).
`CC(O)(CC(=O)O)CC(=O)OCc1ccc(O[C@@H]2O[C@H](CO)[C@@H](O)[C@H](O)[C@H]2O)cc1` (stereo not given in full) was tested, and the “activity change, negative = inhibition” value was 2.87% [at 28 µM] (inactive).
For `CC1(C)CC[C@]2(C(=O)O)CC[C@]3(C)C(=CCC4[C@@]5(C)CC[C@H](O[C@@H]6O[C@H](CO)[C@@H](O)[C@H](O)[C@H]6O[C@@H]6O[C@H](CO)[C@@H](O)[C@H](O)[C@H]6O)[C@@](C)(CO)C5CC[C@]43C)[C@@H]2C1` (stereo not given in full), the “activity change, negative = inhibition” value was 4.59% [at 16.9 µM] (inactive).
In the case of `CCCN1CCC(c2cccc(S(C)(=O)=O)c2)CC1`, the “activity change, negative = inhibition” value is reported as -18.4% (inactive).
`C=CC(C)(CC/C=C(\C)C(=O)OC)OC1OC(COC(=O)CC(C)(O)CC(=O)O)C(OC2OC(CO)C(O)C(O)C2O)C(O)C1O` (stereo not given) was tested, and the “activity change, negative = inhibition” value was -3.69% [at 16.9 µM] (inactive).
In the case of `C[C@@H]1O[C@@H](O[C@@H]2[C@@H](O)[C@H](O[C@@H]3[C@@H](O)[C@@H](O)[C@H](O[C@H]4[C@H](OC(=O)[C@]56CCC(C)(C)C[C@H]5C5=CCC7[C@@]8(C)C[C@H](O)[C@H](O[C@@H]9O[C@H](C(=O)O)[C@@H](O)[C@H](O)[C@H]9O)[C@@](C)(CO)C8[C@H](O)C[C@@]7(C)[C@]5(C)CC6)OC[C@H](O)[C@@H]4O)O[C@H]3C)OC[C@H]2O)[C@H](O)[C@H](O)[C@H]1O` (stereo not given in full), the activity change, negative = inhibition is reported as 15.6% [at 11.2 µM] (inactive).
With `CC1(C)CCCC2(C)C1C(O)C=C(CO)C2(O)CO` (stereo not given) the “activity change, negative = inhibition” value was -11.9% (inactive).
For `O=C(Nc1ccc(Cl)cc1F)c1ccccc1O`, the “activity change, negative = inhibition” value was -19.7% (inactive).
With `C=C[C@H]1[C@H](O[C@@H]2O[C@H](CO)[C@@H](O)[C@H](O)[C@H]2O)OC=C(C(=O)OC)[C@H]1CC=O` the “activity change, negative = inhibition” value was 7.71% (inactive).
`C=C1C[C@@]23CC[C@@H]4[C@](C)(C(=O)O)CCC[C@@]4(C)C2=CC[C@H]1C3` was tested, and the “activity change, negative = inhibition” value was 2.71% (inactive).
With `Cc1nc2sc(C(=O)NCc3ccncc3)c(N)c2c(C)c1Cl` the “activity change, negative = inhibition” value was 5.74% (inactive).
`CC(=O)OC[C@]12[C@H](OC(C)=O)[C@H](OC(=O)c3ccccc3)[C@@H]3[C@@H](OC(C)=O)[C@]1(OC3(C)C)[C@H](C)C[C@H](OC(=O)c1ccccc1)[C@@H]2OC(=O)c1ccccc1` was tested, and the “activity change, negative = inhibition” value was 9.22% [at 16.9 µM] (inactive).
With `OC[C@H]1O[C@@H](OCCc2ccccc2)[C@H](O)[C@@H](O)[C@@H]1O` the “activity change, negative = inhibition” value was 16.4% (inactive).
With `CC(C)(O)C1CC=C(C(=O)OC[C@H]2O[C@@H](Oc3cc(C(=O)O)cc(O)c3O)[C@H](O)[C@@H](O)[C@@H]2O)CC1` (stereo not given in full) the “activity change, negative = inhibition” value was 18.9% [at 28 µM] (inactive).
For `COc1cc(C(C)=O)c(OC)c2c1OC(C)(C)C=C2`, the “activity change, negative = inhibition” value was -18.1% (inactive).
